The source of these data is PubChem BioAssay (NCATS).

Assay [1] is described as follows: Cell Viability - N2a (AID 540).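 Further: plate controls were DMSO alone for no effect and tamoxifen control for full effect; nearly all actives have a fitted effect of over 45% in size.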 Particulars: N2a mouse neuroblastoma cell viability; at 92.2 µM (top of the series). Put shortly: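 Luminescent ATP signal (CellTiter-Glo, 20 min at room temperature) served as the viability read-out after N2a cells were treated with compounds for 40 hours at 37 °C. Concentration-response data were fitted to the Hill equation for AC50.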

Assay [2] is described as follows: Cell Viability - NIH 3T3 (AID 541).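 Further: plate controls were DMSO alone for no effect and tamoxifen positive control for full effect; nearly all actives have a fitted effect of over 25% in size.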 Put shortly: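 Luminescent ATP signal (CellTiter-Glo) served as the viability read-out after NIH 3T3 cells were exposed to compounds over a concentration range for 40 hr at 37 °C. Hill-equation modelling of concentration-response data gave AC50.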
Assay [3] in a line: Cell Viability - H-4-II-E (AID 543). Further: on the % scale 0 is the no-effect control and ±100 the full control effect; nearly all actives have a fitted effect of over 35% in size. Put shortly:
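Luminescent ATP signal (CellTiter-Glo) served as the viability read-out, with cytotoxicity seen as a concentration-dependent ATP drop. Cells were treated for 40 hours in complete medium. AC50 values derive from Hill-equation modelling.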

The nature of assay [4]: Cell Viability - SH-SY5Y (AID 544). Further: nearly all actives have a fitted effect of over 55% in size. The note with it: SH-SY5Y neuroblastoma cell viability; at 92.2 µM (top of the series). Put shortly:
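Luminescent ATP read-out (CellTiter-Glo) measures loss of viable SH-SY5Y neuroblastoma cells after 40 hr compound exposure at 37 °C. AC50 values derive from standard Hill modelling of qHTS concentration-response data.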

The nature of assay [5]: Cell Viability - Renal Proximal Tubule (AID 545). Further: nearly all actives have a fitted effect of over 40% in size. Put shortly: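 Rat kidney proximal tubule cells, freshly isolated; 1000 cells/well, 5 hr settle, compound 40 hr 37 °C. CellTiter-Glo 20 min RT, luminescence read. AC50 by standard Hill fit.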
Assay [6] is described as follows: Cell Viability - Mesenchymal (AID 546).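 Further: cells exposed to compound for 40 hours before reading.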 The note with it: mesenchymal cells viability, qHTS; at 91.7 µM (top of the series). Put shortly: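 Human kidney mesenchymal cells from normal renal glomeruli, 1000 cells/well, rested 5 hr at 37 °C, then treated 40 hr at 37 °C in complete medium. Cellular ATP read by CellTiter-Glo luminescence; AC50 from Hill-equation fits.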
For orientation: In qHTS, concentration-response curves come from the screen itself.

The nature of assay [7]: Cellular Toxicity (caspase-3) HepG2 (AID 654).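 Further: cells exposed to compound for 16 hours before reading; 0% = DMSO alone and 100% = caspase signal from 100 µM tamoxifen.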 Put shortly: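 Cells plated 5 hr at 37 °C, compound added, incubated 16 hr at 37 °C. Caspase-Glo 3/7 reagent followed, 20 min at room temperature, then luminescence read. Activation scored as signal increase; AC50 from Hill fit.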
The nature of assay [8]: Cellular Toxicity (caspase-3) Jurkat (AID 655).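 Further: cells exposed to compound for 16 h at 37 °C before reading.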 The note with it: Jurkat caspase-3 activation, luminescence; caspase-3 activation: at 92.2 µM (top of the series), DMSO = 0%, tamoxifen = 100%. Put shortly: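 Luminescent caspase-3/7 readout (aminoluciferin substrate cleavage) in human T-cell leukemia Jurkat cells after 16 hr compound exposure. Concentration-response normalized to DMSO and 100 uM tamoxifen; AC50 by standard Hill equation.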

The nature of assay [9]: Cellular Toxicity (caspase-3) HUV-EC-C (AID 656). Put shortly:
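Luminescent caspase-3/7 activation (aminoluciferin substrate cleavage) in HUV-EC-C cells after 16 hr compound exposure, 37°C. Signal normalized to DMSO basal and 100 uM tamoxifen as 100%; AC50 from concentration-response fitted with the Hill equation.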

Assay [10] is described as follows: Cellular Toxicity (caspase-3) SHSY5Y (AID 657). Put shortly:
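Luminescent caspase-3/7 readout (aminoluciferin release) in SH-SY5Y cells after 16 h compound exposure in complete medium. Activity scaled between DMSO basal and 10 uM staurosporine as 100%; concentration-response fitted to Hill equation for AC50.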

Assay [11] can be described thus: Cellular Toxicity (caspase-3) BJ (AID 658).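 Further: 0% = DMSO basal and 100% = 10 µM staurosporine.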 Put shortly:
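BJ human foreskin fibroblasts, 1000 cells/well, treated 16 hours at 37 °C in complete medium; caspase 3/7 activity by Caspase-Glo luminescence after 1 hr at room temperature. Normalized to DMSO and 10 uM staurosporine; AC50 from Hill fits.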

A short description of assay [12]: Cellular Toxicity (caspase-3) MRC-5 (AID 659).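 Further: 0% = DMSO basal and 100% = 10 µM staurosporine.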 Put shortly: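 MRC-5 human normal lung fibroblasts, 1500 cells/well, treated 16 h at 37 °C in complete medium. Caspase 3/7 measured by Caspase-Glo luminescence after 1 h at room temperature. Normalized to DMSO and 10 uM staurosporine; AC50 from Hill fit.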
A short description of assay [13]: Cellular Toxicity (caspase-3) Mesangial (AID 660).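 Further: combined caspase 3 and 7 activity read by Caspase-Glo luminescence.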 Put shortly: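 Mesangial cells, 1000/well, 5 h settle at 37 °C; compound 16 h, 37 °C; Caspase-Glo 3/7 reagent 20 min RT; luminescence. Norm.: DMSO = 0%, tamoxifen 100 uM = 100%. AC50, Hill fit.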
The nature of assay [14]: Cellular Toxicity (caspase-3) SK-N-SH (AID 661).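 Further: 0% = DMSO basal and 100% = 10 µM staurosporine.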 Put shortly:
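Human neuroblastoma SK-N-SH, 1500 cells/well, 5 hr pre-incubation, then compound 16 hr, 37 °C. Caspase-Glo 3/7 reagent, 1 hr RT, luminescence. Norm. to DMSO/10 uM staurosporine; Hill-fit AC50.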

The nature of assay [15]: Cellular Toxicity (caspase-3) H-4-II-E (AID 663).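 Further: cells exposed to compound for 16 hr before readout.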 Put shortly: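 Rat hepatoma H-4-II-E cells (1500/well) plated 5 hr, then exposed to compound titrations for 16 hr at 37 °C. Caspase-Glo 3/7 luminescence read after 20 min at RT; data normalized to DMSO and 100 uM tamoxifen, AC50 from Hill fits.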
Assay [16] in a line: Cellular Toxicity (caspase-3) Hek293 (AID 664).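 Further: cells exposed to compound for 16 h at 37 °C before readout.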 Put shortly: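 Cells plated, 5 hr at 37 °C; compounds added; 16 hr at 37 °C; Caspase-Glo 3/7 reagent, 20 min RT; luminescence read. Activation expressed relative to DMSO and 100 uM tamoxifen, AC50 by Hill model.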
Assay [17] can be described thus: Cellular Toxicity (caspase-3) N2a (AID 665).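 Further: compound exposure lasted 16 h at 37 °C before readout.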 Put shortly: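 N2a cells, 1500/well, 5 h settle at 37 °C; cpd 16 h, 37 °C; Caspase-Glo 3/7, 1 h RT; luminescence. Norm: DMSO = 0, 10 uM staurosporine = 100%. AC50, Hill fit.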
The target in assay [18] is Glucocorticoid receptor (Homo sapiens) (UniProt P04150). The assay can be described thus: GR-GFP Redistribution (AID 450;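 active means compounds whose dose series gives a full or clear partial fitted curve of increased nuclear translocation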; further: potency means the concentration at half of the fitted maximal effect). The note with it: U2OS GR-GFP nuclear translocation, laser cytometry, 2 h.
For assay [19] the target is unchanged. Put plainly: GR-EFC Redistribution (AID 451; calls by dose curve; further: potency means the concentration at half of the fitted maximal effect). The note with it: CHO-K1 GR-EFC translocation, beta-gal luminescence, 2 h. Put shortly: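 CHO-K1 cells expressing nuclear EA and GR-ED fragments of b-gal; compounds titrated up to 46 uM final, 2 h at 37 C. GR nuclear translocation read as complemented b-gal luminescence after 1 h RT detection.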
Assay [20] concerns the target 3',5'-cyclic-AMP phosphodiesterase 4B (Homo sapiens) (UniProt Q07343). Put plainly: qHTS Assay for Inhibitors of PDE-IV (AID 607; active means well fitted activation curve with a large enough effect in the main read-out, with a control signal flat, not every such curve was filed as active; further: % of control where 0% means no effect). Put shortly: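 ACTOne HEK293 cells carry a modified cAMP-gated CNG channel and express endogenous PDE4; plated 1000 cells/well, compounds up to 22.9 uM final. Membrane-potential dye fluorescence (ex 535/em 590) was read; parental cells received 10 uM forskolin + 100 uM RO 20-1724.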

Where “and” joins values, the source holds several entries; their conditions need not be identical. Identical values can stand only once. Values without a mark were called inactive. Inconclusive results are not listed. Calls of active or inactive are those of the source. Unless noted, the call rests on the fitted dose curve; in most records, active means well fitted curve in the direction sought with a large enough effect; inconclusive means small, poorly fitted or top-dose-only effect, or another doubt; inactive means no such curve, though single readings can be large; an effect the other way counts as inactive or inconclusive.

3',5'-cyclic-AMP phosphodiesterase 4B (Homo sapiens), sequence (Q07343 whole entry, looked up): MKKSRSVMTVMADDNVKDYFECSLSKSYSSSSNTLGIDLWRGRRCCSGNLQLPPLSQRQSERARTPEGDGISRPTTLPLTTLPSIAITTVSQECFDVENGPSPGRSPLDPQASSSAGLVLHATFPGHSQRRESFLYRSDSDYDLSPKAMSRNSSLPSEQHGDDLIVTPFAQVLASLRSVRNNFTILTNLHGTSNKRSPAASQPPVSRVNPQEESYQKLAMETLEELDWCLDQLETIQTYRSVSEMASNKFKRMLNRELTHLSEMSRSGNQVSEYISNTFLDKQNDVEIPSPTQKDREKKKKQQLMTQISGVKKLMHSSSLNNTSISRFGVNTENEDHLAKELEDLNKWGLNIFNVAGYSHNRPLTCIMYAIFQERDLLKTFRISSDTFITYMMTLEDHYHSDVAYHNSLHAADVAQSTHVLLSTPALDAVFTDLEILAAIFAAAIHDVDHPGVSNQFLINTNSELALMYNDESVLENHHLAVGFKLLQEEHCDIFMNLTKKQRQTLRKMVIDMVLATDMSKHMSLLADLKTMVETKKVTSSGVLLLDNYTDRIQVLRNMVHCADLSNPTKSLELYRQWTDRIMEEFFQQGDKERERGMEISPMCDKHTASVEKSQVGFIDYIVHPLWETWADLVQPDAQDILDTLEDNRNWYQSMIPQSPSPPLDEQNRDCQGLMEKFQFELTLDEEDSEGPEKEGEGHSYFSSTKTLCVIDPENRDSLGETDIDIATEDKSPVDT
Glucocorticoid receptor (Homo sapiens), sequence (P04150 whole entry, looked up, the tested form may be a part): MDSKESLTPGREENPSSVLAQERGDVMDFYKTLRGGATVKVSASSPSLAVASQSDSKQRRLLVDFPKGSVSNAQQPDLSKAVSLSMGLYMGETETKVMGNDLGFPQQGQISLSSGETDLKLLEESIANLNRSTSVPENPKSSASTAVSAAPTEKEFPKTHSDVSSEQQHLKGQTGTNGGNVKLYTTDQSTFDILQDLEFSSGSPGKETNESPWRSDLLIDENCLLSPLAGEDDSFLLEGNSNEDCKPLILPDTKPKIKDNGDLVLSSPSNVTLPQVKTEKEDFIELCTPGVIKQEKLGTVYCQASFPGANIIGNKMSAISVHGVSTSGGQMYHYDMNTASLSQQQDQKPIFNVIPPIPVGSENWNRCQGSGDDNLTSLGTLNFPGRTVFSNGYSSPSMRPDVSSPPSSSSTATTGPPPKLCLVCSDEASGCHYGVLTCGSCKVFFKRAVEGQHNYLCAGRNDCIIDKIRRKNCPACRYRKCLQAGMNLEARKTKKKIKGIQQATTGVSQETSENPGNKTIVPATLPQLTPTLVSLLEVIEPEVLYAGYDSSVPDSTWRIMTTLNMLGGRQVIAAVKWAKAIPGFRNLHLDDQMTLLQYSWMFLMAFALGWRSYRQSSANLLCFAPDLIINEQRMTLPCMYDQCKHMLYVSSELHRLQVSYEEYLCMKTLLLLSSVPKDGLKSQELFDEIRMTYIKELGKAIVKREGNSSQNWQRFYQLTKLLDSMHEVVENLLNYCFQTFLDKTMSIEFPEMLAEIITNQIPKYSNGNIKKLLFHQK

Consider `CCOC(C)=O`, for which the results for the activity change, negative = cytotoxicity in assay [1] and in assay [6] were 9.44% and 10.1%, respectively. Also, the molecule was classed as inactive in assay [2], in assay [5], in assay [7], in assay [9], in assay [10] and in [11]. For the same molecule, the result in assay [12], in assay [13], in assay [14], in assay [15], in assay [16] and in [17] was inactive. Also, the Potency result in assay [3] was “inactive”. Moreover, the viability change, negative = cytotoxic in assay [4] is -3.69%. Besides, in assay [8], the caspase-3 activation was -0.547%.

As for `Cc1cc(C(=O)NNCc2ccccc2)no1`, the Potency in assay [18] and in [19] was above 20.6 µM throughout. In addition, in [20], the molecule was classed as inactive.

Consider `C[C@]12C=CC(=O)C=C1CC[C@@H]1[C@@H]2[C@@H](O)C[C@@]2(C)[C@H]1CC[C@]2(O)C(=O)COC(=O)CCC(=O)O`, for which the Potency in assay [18] is 0.0285 µM (active).

Turning to `CC1(C)S[C@@H]2[C@H](NC(=O)Cc3ccccc3)C(=O)N2[C@H]1C(=O)O`, the Potency in assay [18] and in [19] was above 20.6 µM throughout. The result in assay [20] was inactive.

With `Cc1ccccc1`, the activity change, negative = cytotoxicity in [1] is 5.04% and 4.17%; in assay [6] it was 6.68% and 3.68%. Besides, the molecule was called inactive in assay [2], in assay [5], in [7], in [9], in assay [10] and in assay [11]. Besides, the molecule was classed as inactive in assay [12], in [13], in assay [14], in assay [15], in assay [16] and in assay [17]. Further, in assay [3], the Potency entry was “inactive”. Besides, in [4], the viability change, negative = cytotoxic was -8.19% and -6.58%. Moreover, in assay [8], the caspase-3 activation is -1.43% and -0.873%.

In the case of `COc1ccc(CCNC[C@H](O)c2ccc(O)cc2)cc1OC`, the Potency in assay [18] and in assay [19] was above 46 µM throughout. Further, in assay [20], the result was inactive.

Consider `O=C(O)CC/C=C\CC[C@H]1[C@@H](N2CCCCC2)[C@@H](O)C[C@@H]1OCc1ccc(-c2ccccc2)cc1`, for which the Potency in [18] and in [19] was above 46 µM throughout. The molecule was called inactive in assay [20].

With `CN1Cc2c(N)cccc2C(c2ccccc2)C1` (configuration not stated), in assay [18], the Potency is above 20.6 µM.

On to `CC(O)CO` (configuration not stated), for which the activity change, negative = cytotoxicity in [1] was -4.29% and -9.5%; in assay [6], 1.55% and 7.01%. Further, the molecule was called inactive in assay [2], in [5], in assay [7], in [9], in assay [10] and in [11]. Besides, the molecule was called inactive in assay [12], in assay [13], in assay [14], in [15], in [16] and in [17]. For the same molecule, in assay [3], the Potency entry is “inactive”. Moreover, the viability change, negative = cytotoxic in [4] is -13.2% and -4.54%. Further, in assay [8], the caspase-3 activation is 1.29% and 0.367%.

Take `IC(I)I`: the activity change, negative = cytotoxicity in [1] is -10.4%; in assay [6], 5.44%. For the same molecule, the call in assay [2], in assay [5], in assay [7], in assay [9], in [10] and in assay [11] was inactive. Moreover, the result in [12], in assay [13], in assay [14], in assay [15], in assay [16] and in assay [17] was inactive. The Potency result in [3] is “inactive”. In addition, the viability change, negative = cytotoxic in [4] is -2.58%. In addition, the caspase-3 activation in [8] is -0.0373%.
